Among the test systems are NCI-H23 lung; NCI-H226 lung; NCI-H322M lung; HOP-62 NSCLC; NCI-H460 lung; HOP-92 NSCLC; A549/ATCC NSCLC; 786-0 renal; COLO 205 colon; DU-145 prostate; K-562 leukemia; MALME-3M melanoma; MDA-MB-231 breast; RXF 393 renal; SF-268 CNS; SF-295 CNS; SF-539 CNS; UACC-257 melanoma; M14 melanoma; NCI-H522 lung.
What all share (assay): NCI-60 one-dose screen, 48 h (100 = growth as untreated, 0 = no growth, -100 = all killed)
Conditions in all cases: 10 µM unless noted

Compounds without any hit were thinned out: in the full panel of roughly 83,000, 20% have a hit.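 Negative percent growth values reflect cell death: -40 means 40% of the cells present at the start died, and -100 means all died.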 Values without a mark were called inactive. Calls of active or inactive are those of the source. How the source made its calls: active means growth percent below 10; inactive means the rest.

For the compound `CC(C)c1ccc2occ(C=C3C(=O)NC(=O)NC3=O)c(=O)c2c1`, the growth was 97.5% in the experiment on NCI-H23 lung; 106% in the experiment on NCI-H226 lung; 116% with NCI-H322M lung; 101% in the experiment on HOP-62 NSCLC; 102% in the experiment with NCI-H460 lung; 63% in the experiment on HOP-92 NSCLC. The growth was 100% in the experiment with A549/ATCC NSCLC; 91.6% with 786-0 renal; 117% in the experiment on COLO 205 colon; 109% with DU-145 prostate; 72.7% in the experiment with K-562 leukemia; 93.7% in the experiment on MALME-3M melanoma. Further, the growth with MDA-MB-231 breast is 98.9%; in the experiment on RXF 393 renal it was 87.4%; in the experiment with SF-268 CNS it was 89.3%; in the experiment with SF-295 CNS it was 119%; in the experiment with SF-539 CNS, 121%; in the experiment with UACC-257 melanoma it was 96.1%. In the experiment on M14 melanoma, the growth was 91.3%.
Take `Cc1ccc(S(=O)(=O)n2cc(C(=O)C(=O)Nc3ccncc3)c3ccccc32)cc1`: the growth with NCI-H23 lung is 36.4%; with NCI-H226 lung, 64.2%; in the experiment on NCI-H322M lung it was 94.7%; in the experiment on HOP-62 NSCLC, 33.4%; in the experiment on NCI-H460 lung, 80.4%; in the experiment on HOP-92 NSCLC, 38.5%. Also, the growth is 73.5% with A549/ATCC NSCLC; 29.5% in the experiment with 786-0 renal; 107% in the experiment on COLO 205 colon; 22.4% in the experiment on DU-145 prostate; 23.8% in the experiment with K-562 leukemia; 48.4% in the experiment on MALME-3M melanoma. Also, the growth in the experiment with MDA-MB-231 breast is 42.9%; with RXF 393 renal it was 9.66% (active); in the experiment on SF-268 CNS, 44.6%; in the experiment with SF-295 CNS, 16.4%; in the experiment with SF-539 CNS, 15%; in the experiment with UACC-257 melanoma, 63.3%. Moreover, the growth in the experiment with M14 melanoma is 18.1%.
In the case of `CC(C)(C)NCCC(O)c1cc2c(Cl)cc(Cl)cc2c2cc(C(F)(F)F)ccc12` (stereo not given), the growth was -78.6% (active) in the experiment with NCI-H23 lung; -73.8% (active) in the experiment with NCI-H226 lung; -54.2% (active) with NCI-H322M lung; -87.1% (active) with HOP-62 NSCLC; -73.6% (active) with NCI-H460 lung; -62.1% (active) with HOP-92 NSCLC. Besides, the growth in the experiment with A549/ATCC NSCLC was -88.2% (active); with 786-0 renal, -65.5% (active); in the experiment with COLO 205 colon, -87.3% (active); in the experiment with DU-145 prostate it was -95.1% (active); in the experiment on K-562 leukemia, -72.2% (active); in the experiment with MALME-3M melanoma, -53.3% (active). Moreover, the growth was -74.4% (active) with MDA-MB-231 breast; -95.9% (active) in the experiment on RXF 393 renal; -88.6% (active) with SF-268 CNS; -82.2% (active) in the experiment with SF-539 CNS; -81.7% (active) in the experiment on UACC-257 melanoma; -77.4% (active) in the experiment with M14 melanoma.
With `O=C1Nc2ccc3c(c2/C1=C\c1cc2c(cc1Br)OCO2)OCO3`, the growth was 19.5% with NCI-H23 lung; 13.4% in the experiment on NCI-H226 lung; 1.4% (active) in the experiment on NCI-H322M lung; -21.3% (active) in the experiment with HOP-62 NSCLC; -31.2% (active) in the experiment with NCI-H460 lung; -5.47% (active) with HOP-92 NSCLC. The growth was 27.9% in the experiment with A549/ATCC NSCLC; 10.7% in the experiment with 786-0 renal; -37.1% (active) in the experiment on COLO 205 colon; -12.6% (active) in the experiment on DU-145 prostate; 14.9% with K-562 leukemia; -5.38% (active) with MALME-3M melanoma. Moreover, the growth with MDA-MB-231 breast was 24.5%; in the experiment with RXF 393 renal it was -16.3% (active); in the experiment with SF-268 CNS it was 33.8%; in the experiment on SF-295 CNS, 11.2%; in the experiment with SF-539 CNS, -36% (active); in the experiment with UACC-257 melanoma, 58.3%. The growth in the experiment on M14 melanoma is -6.52% (active).
As to `C=C(C)[C@@H]1C[C@H](O)Cc2cc(F)ccc2N1`, the growth was 96.9% in the experiment with NCI-H23 lung; 95.6% in the experiment with NCI-H226 lung; 102% in the experiment with NCI-H322M lung; 87.4% in the experiment with HOP-62 NSCLC; 101% with NCI-H460 lung; 95.6% in the experiment on HOP-92 NSCLC. Further, the growth is 97.5% in the experiment on A549/ATCC NSCLC; 105% in the experiment with 786-0 renal; 101% in the experiment with COLO 205 colon; 107% in the experiment on DU-145 prostate; 42.2% in the experiment on K-562 leukemia; 109% with MALME-3M melanoma. Moreover, the growth with MDA-MB-231 breast is 108%; in the experiment with RXF 393 renal it was 100%; with SF-268 CNS, 113%; with SF-295 CNS, 116%; in the experiment with SF-539 CNS, 86.3%; in the experiment with UACC-257 melanoma, 93.3%. Besides, the growth in the experiment on M14 melanoma is 88.6%.
Regarding `COC1=C(OC)C(=O)C(CCCCCCCCCC[P+](c2ccccc2)(c2ccccc2)c2ccccc2)=C(C)C1=O`, the growth was -8.24% (active) in the experiment on NCI-H23 lung; -19.5% (active) in the experiment with NCI-H226 lung; -17.9% (active) in the experiment with NCI-H322M lung; -19.5% (active) in the experiment with HOP-62 NSCLC; -52.1% (active) with NCI-H460 lung; 2.62% (active) in the experiment with NCI-H522 lung. Moreover, the growth in the experiment with A549/ATCC NSCLC was -4.09% (active); with 786-0 renal, -57.8% (active); in the experiment on COLO 205 colon, -93.3% (active); in the experiment with DU-145 prostate, 6.01% (active); in the experiment with K-562 leukemia, -48.9% (active); in the experiment with MALME-3M melanoma, -86.3% (active). Moreover, the growth in the experiment on MDA-MB-231 breast is -39.6% (active); with RXF 393 renal it was -56.7% (active); with SF-268 CNS it was -61.6% (active); with SF-295 CNS, -52.6% (active); in the experiment with SF-539 CNS, -25.1% (active); in the experiment on UACC-257 melanoma, -61.2% (active).
`CC(C)(C)OC(=O)NCCc1ccc(N=C=S)cc1`: the growth was 81.4% in the experiment on NCI-H23 lung; 99.1% with NCI-H226 lung; 86.9% in the experiment on NCI-H322M lung; 70.1% with HOP-62 NSCLC; 82.2% in the experiment with NCI-H460 lung; 39.4% in the experiment on HOP-92 NSCLC. For the same compound, the growth in the experiment with A549/ATCC NSCLC was 77.4%; with 786-0 renal, 80%; in the experiment with COLO 205 colon, 72.4%; in the experiment with DU-145 prostate, 64.6%; in the experiment on K-562 leukemia it was 57%; in the experiment on MALME-3M melanoma it was 54.8%. In addition, the growth was 88.4% in the experiment with MDA-MB-231 breast; 54.9% in the experiment on RXF 393 renal; 71.9% in the experiment on SF-268 CNS; 55.5% in the experiment with SF-295 CNS; 69.2% with SF-539 CNS; 78.9% in the experiment with UACC-257 melanoma. In addition, the growth in the experiment on M14 melanoma was 75.3%.
`Cc1cc(N/N=C/c2nc(-c3ccccc3)oc2C)c2cc(Br)ccc2n1`: the growth in the experiment with NCI-H23 lung was 88.6%; with NCI-H226 lung, 88.3%; in the experiment with NCI-H322M lung, 94.3%; with HOP-62 NSCLC, 87.5%; in the experiment on NCI-H460 lung, 73.6%; with HOP-92 NSCLC, 71.9%. In addition, the growth was 87% in the experiment on A549/ATCC NSCLC; 86.7% in the experiment with 786-0 renal; 85.6% with COLO 205 colon; 91.3% with DU-145 prostate; 21.9% in the experiment on K-562 leukemia; 95.2% in the experiment with MALME-3M melanoma. Besides, the growth with MDA-MB-231 breast was 53.5%; in the experiment with RXF 393 renal, 102%; in the experiment on SF-268 CNS, 95%; with SF-295 CNS, 95%; with SF-539 CNS, 75.2%; in the experiment on UACC-257 melanoma, 102%. For the same compound, the growth with M14 melanoma is 91.6%.
